NOTCH agonist – agonists of NOTCH signaling; activation, % at 2.5 µM; NOTCH signaling luciferase reporter cells, luminescence; 15,000 compounds, 0.4% hits; in the data active = activation above about 2.2%
PME-1 Maybr inh – PME-1 (human) inhibition, Maybridge primary screen; Q9Y570; recombinant PME-1, FP-Rh probe fluorescence polarization; inhibition, % at 9 µM; 16,000 compounds, 0.5% hits; AID 2291; in the data active = inhibition above about 30%
Luminol counter – counter-screen for Nox1 inhibitors: inhibitors of luminol chemiluminescence. 16,000 compounds, 0.4% hits. inhibition, % at 6.7 µM. HRP/luminol/H2O2 chemiluminescence counterscreen; note: reference of the scale not given here
KOR antag MB – blocks the human kappa opioid receptor, Maybridge compounds | P41145 | OPRK1 cells, antagonist mode, fluorescence readout | inhibition, % at 9 µM | 16,000 compounds, 0.4% hits; in the data active = inhibition above about 50%
Nox1 inhibitor – inhibitors of human NADPH oxidase 1 (Nox1); Q9Y5S8; 16,000 compounds, 0.81% hits; AID 1792; inhibition, % at 6.7 µM; HT29 cells, luminol chemiluminescence ROS
Target sequence (Q9Y5S8 whole entry, looked up): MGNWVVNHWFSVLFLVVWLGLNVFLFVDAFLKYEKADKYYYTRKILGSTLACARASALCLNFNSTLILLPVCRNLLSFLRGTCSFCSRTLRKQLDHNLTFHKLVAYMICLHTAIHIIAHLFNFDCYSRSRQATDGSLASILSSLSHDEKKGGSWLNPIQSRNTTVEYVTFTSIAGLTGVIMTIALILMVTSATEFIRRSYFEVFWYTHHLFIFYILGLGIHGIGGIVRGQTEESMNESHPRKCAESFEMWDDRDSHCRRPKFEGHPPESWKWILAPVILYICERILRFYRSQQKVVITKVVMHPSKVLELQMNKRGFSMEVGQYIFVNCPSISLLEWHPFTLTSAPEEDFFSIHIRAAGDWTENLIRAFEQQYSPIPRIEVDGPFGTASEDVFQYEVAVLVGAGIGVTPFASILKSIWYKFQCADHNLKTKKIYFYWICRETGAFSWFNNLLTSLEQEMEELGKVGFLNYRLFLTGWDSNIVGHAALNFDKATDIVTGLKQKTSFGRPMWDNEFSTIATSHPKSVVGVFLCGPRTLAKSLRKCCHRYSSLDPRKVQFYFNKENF
An asterisk follows results filed as active; x = no result given. Sampled rows, rich in hits. Any-hit rate of the full collection: about 2.2%. Cut-off read from the data, not from the text of the source, unless noted: active = inhibition above about 75%; inactive = the rest.

SMILES | NOTCH agonist | PME-1 Maybr inh | Luminol counter | KOR antag MB | Nox1 inhibitor
N/N=C(\N)c1ccc(C(F)(F)F)cn1 | 0.0 | 8.7 | -3.4 | 23.5 | 21.7
CCN(CC)c1ccc(NC(=O)C2CCCCC2)c(N(CC)CC)n1 | -0.1 | 1.9 | 5.3 | -8.0 | 75.0*
O=C1CSc2ccc(C(F)(F)F)cc2N1Cc1c(Cl)cccc1Cl | 0.7 | 36.6* | -2.5 | 12.8 | 13.9
C=C(C)C(=O)Nc1cccnc1Oc1ccccc1F | -0.1 | 0.2 | -0.4 | -5.3 | -53.3
S=c1nc[nH]c2[nH]ncc12 | -0.2 | 1.4 | 80.5* | -0.3 | 12.6
S=c1[nH]c2cccnc2s1 | -0.4 | 4.0 | 100.2* | 13.5 | 12.4
O=S(=O)(c1cc(Br)c(Cl)s1)N1CCSCC1 | 0.1 | 1.6 | 1.6 | 5.9 | -63.1
CC(C(=O)NNC(=O)c1ccccc1Cl)n1nnc(N2CCOCC2)n1 (stereo not drawn) | -0.4 | 3.5 | 0.6 | 25.2 | -11.1
CNC(=S)NNC(=O)c1c(C)nc2cc(C)ccn12 | -0.1 | 5.1 | 24.4 | 10.8 | 96.6*
O=[N+]([O-])c1ccc(N/N=C/c2ccc(-c3cccs3)s2)nc1 | -0.1 | -124.3 | 14.6 | 79.1* | -14.3
O=S(=O)(NCc1ccc(-c2ccc(F)cc2F)o1)c1ccccc1 | 0.4 | 5.2 | -4.7 | -2.3 | 15.8
CC(C)(C)c1csc(CS(=O)(=O)c2cccs2)n1 | -0.1 | 1.5 | -1.1 | 1.1 | -12.3
COC(=O)c1ccsc1NC(=O)C1CCCCC1 | 0.6 | 6.5 | -4.7 | -12.9 | -2.2
CN(C)c1cc(NC(=O)Nc2ccccc2)c2ccccc2n1 | -0.6 | -3.4 | -0.7 | 56.7* | -60.2
COCCCNC(=S)NNC(=O)CC#N | -0.1 | 6.0 | 98.3* | 5.2 | 41.0
CN(NC(=O)NC(=O)c1ccc(F)c(Cl)c1)c1ccc([N+](=O)[O-])cn1 | -0.2 | 1.3 | -3.0 | 5.9 | 17.1
Cc1cc(C(=O)NNc2cc(Cl)ccc2Cl)no1 | -0.6 | 11.0 | 9.9 | 13.2 | 81.0*
FC(F)(F)c1cccc(-n2c(Cc3ccccc3)n[nH]c2=S)c1 | -0.2 | -0.5 | 10.5 | 4.9 | -27.4
O=C(Cc1nn[nH]n1)Nc1ccc(F)c(Cl)c1 | x | -0.8 | 3.7 | -19.2 | -26.6
CCOC(=O)c1cn[nH]c1NC(=S)Nc1cccc(C(F)(F)F)c1 | -0.6 | -53.3 | 8.7 | 83.2* | 1.6
Cc1nnc2sc3ccccc3n12 | -0.3 | 5.0 | -3.3 | 18.2 | 11.3
COc1cc(C(=O)NNS(=O)(=O)c2ccc(Cl)cc2)c(-n2c(C)ccc2C)cc1OC | -0.2 | 2.8 | -0.3 | 4.5 | -25.2
Cc1noc2[nH]cnc(=S)c12 | -0.8 | -1.3 | 1.8 | -11.3 | -3.2
CSc1cccc(N2C(=O)C=CC2=O)c1 | -0.3 | -2.0 | 4.3 | -25.5 | -33.6
N#Cc1c(N)sc2c1CCc1ccccc1-2 | 1.2 | 15.1 | 0.5 | -8.5 | 103.4*
SMILES | NOTCH agonist | PME-1 Maybr inh | Luminol counter | KOR antag MB | Nox1 inhibitor
O=c1[nH]nc(N2CCSCC2)[nH]1 | 0.7 | 3.4 | -4.8 | 6.1 | 89.2*
O=c1c(C2SCCS2)coc2ccccc12 | 0.1 | 0.3 | -3.3 | 20.5 | -0.9
Cc1cc(C)c2c(N)c(C(N)=O)sc2n1 | 0.1 | -3.1 | 2.9 | -7.8 | -28.1
Cc1nnsc1C(=O)NNc1cc(Cl)ccc1Cl | -0.4 | 5.3 | 25.4 | -14.7 | 76.4*
CN(C)c1ccc(NC(=O)Nc2cccs2)cc1 | -0.7 | -5.2 | -2.5 | 20.9 | 91.6*
COc1cccc(Cc2n[nH]c(=S)n2-c2ccc(Cl)cc2)c1 | -0.4 | 4.4 | 99.0* | 5.3 | 22.7
CC(C)(C)OC(=O)NCc1n[nH]c(=S)n1C1CC1 | 0.0 | -2.1 | 17.0 | 0.8 | 5.9
Nc1nc(Nc2ccccc2)n[nH]1 | x | -2.0 | 13.0 | -0.3 | 77.5*
N#C/C(=C\c1cccnc1)C(=O)OCc1ccccc1 | 0.7 | -0.9 | -1.4 | -10.2 | 8.1
Cc1cc(C)c2c(=O)[nH]sc2n1 | 2.8* | -2.6 | -2.9 | -9.0 | -21.1
Cc1ccc(S(=O)(=O)NC(=O)Nc2c(C)n(C)n(-c3ccccc3)c2=O)cc1 | 0.0 | 5.6 | -4.1 | 27.4 | 92.4*
O=C(Nc1ccc2ccccc2n1)Nc1cccs1 | -0.1 | 0.4 | -0.7 | 7.8 | -6.0
COc1cc(C(=O)Oc2c(Cl)cc(Cl)cc2/C=N/NC(N)=S)cc(OC)c1OC | -0.7 | 33.7* | 2.1 | 7.5 | -47.7
O=C1Nc2ccccc2/C1=C\c1cccc2ccccc12 | 0.2 | 3.4 | -0.8 | -2.5 | -27.1
Cn1cnc(S(N)(=O)=O)c1 | 0.5 | -1.3 | -6.1 | 9.4 | -5.6
O=[N+]([O-])c1ccc(-c2ccc(-c3ccc([N+](=O)[O-])cc3)o2)cc1 | -0.7 | -7.7 | 5.4 | 45.0 | -35.8
COc1ccc(S(=O)(=O)Nc2ccc(C#N)cc2)cc1OC | -0.3 | 2.4 | 3.0 | -1.1 | -43.2
NNC(=O)c1ccc(F)c(F)c1 | 0.5 | -3.1 | 9.3 | -5.1 | -34.0
FC(F)(F)Oc1ccc(OCc2n[nH]c(=S)n2-c2ccc(Cl)cc2)cc1 | x | -3.5 | 7.0 | -8.1 | -82.5
Nc1nc2[nH]c(=S)[nH]c2c(=O)[nH]1 | -0.7 | 3.8 | 9.9 | -7.1 | 92.5*
CN1CCC(c2cccs2)=N1 | 0.1 | 1.5 | -2.2 | 20.9 | 31.5
O=C(/C=C/C(=O)Nc1cc(Cl)cc(Cl)c1)Nc1cc(Cl)cc(Cl)c1 | -0.5 | -45.1 | 1.2 | 5.9 | -16.7
Cc1nnsc1-c1nnc(C2CCCCC2)o1 | 3.8* | 5.2 | -10.2 | -10.0 | -36.8
Oc1c(Cl)cc(Cl)cc1C1Nc2cc(Cl)c(C(F)(F)F)cc2N1 (stereo not drawn) | -1.1 | -52.2 | -0.6 | 57.4* | 16.2
c1cncc(-c2n[nH]c(-c3ccncc3)n2)c1 | -0.5 | -6.4 | 2.7 | 5.3 | -76.5
SMILES | NOTCH agonist | PME-1 Maybr inh | Luminol counter | KOR antag MB | Nox1 inhibitor
CSc1cccc(N/C(=N\S(=O)(=O)c2ccccc2)NN)c1 | -0.7 | 43.4* | 8.1 | -7.1 | -50.4
O=[N+]([O-])c1cc(C(F)(F)F)cc([N+](=O)[O-])c1Sc1ncc2ccccn12 | x | 2.0 | 1.0 | 10.8 | 102.3*
CC(=O)/C(C=Nc1cc(C)c(O)c(Cl)c1)=C(\C)O | -0.1 | -0.5 | 10.7 | 3.7 | 91.9*
OC(CN1CCN(Cc2c(F)cccc2Cl)CC1)Cn1ccc2ccccc21 (stereo not drawn) | 2.7* | 6.2 | -7.3 | 1.7 | 15.8
O=C(NNC(=O)C(F)(F)F)c1ccc[nH]1 | -0.6 | 0.7 | 3.1 | 52.2* | -39.8
CSc1cccc(NC(=S)NCCCO)c1 | -0.2 | -7.2 | -16.6 | -16.9 | -76.8
Nc1ccc(Nc2ccc(N)cc2S(=O)(=O)O)cc1 | -1.0 | 44.3* | 12.6 | -0.4 | 26.1
O=[N+]([O-])c1cc(C(F)(F)F)cc([N+](=O)[O-])c1O/N=C1\CSCc2ccccc21 | 0.2 | -2.5 | 6.7 | 12.0 | -37.6
COc1ccc(NC2=CC(=O)N(c3ccc(OC)cc3)C2=O)cc1 | -0.1 | -9.2 | 1.6 | 6.7 | -24.9
Cc1c(NC(=O)C2CCCCC2)cccc1[N+](=O)[O-] | -0.1 | 12.3 | -6.1 | -9.7 | 3.1
O=[N+]([O-])c1ccc(-c2ccc(/C=N/Nc3ccccc3)o2)cc1 | -0.3 | 1.6 | 7.5 | 81.4* | 24.8
CSc1nnc(Sc2ncc([N+](=O)[O-])s2)s1 | -0.6 | -3.6 | 2.0 | 3.7 | -22.6
Cn1ncc(C(=O)NC(=O)Nc2ccc(F)cc2)c1[N+](=O)[O-] | -1.5 | -1.7 | -5.8 | 33.2 | 77.7*
CSc1nnc(SC2=CC(=O)CC(c3ccccc3)C2)s1 (stereo not drawn) | 3.3* | 8.5 | -3.5 | 4.1 | 27.8

Assay outcomes (PubChem)
